From PubChem
TROY signal inh – blocks TROY-dependent signaling in reporter cells | Q293 LMP1-TROYcd NF-kB luciferase reporter, 4 h | inhibition, % at 10 µM | actives 0.98% (n = 360,000) | AID 1347056;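 active = compounds whose plate-normalised and pattern-corrected inhibition of the luciferase reporter signal at the single screening dose is 50% or more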
Shn3 inh set2 – Schnurri-3 reporter inhibition in Clone20 osteoblasts | Clone20 osteoblast Shn3 3'UTR firefly luciferase, 24 h | inhibition, % at 12.5 µM | actives 0.52% (n = 360,000) | AID 588674;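 active = mean inhibition of at least 75% with every replicate also reaching 75%; inconclusive = mean inhibition at least 75% but some replicate below; inactive = mean inhibition below 75%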;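 note: 0% = median of neutral control wells and 100% = pilot-screen positive control compound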
HIF-2a inh – blocks HIF-2a reporter activity | 786-0 RCC cells HIF-2a reporter, luciferase luminescence, overnight | inhibition, % at 18.8 µM | actives 0.72% (n = 360,000);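 active = inhibition of the luminescence signal of 40% or more relative to plate controls, in a single-dose primary screen at 18.75 µM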
EBV LMP1 NFkB – reduces LMP1-driven NF-kappaB luciferase signal | LMP1-induced NF-kappaB luciferase reporter cells, luminescence | inhibition, % at 12.5 µM | actives 0.69% (n = 350,000) | AID 504558; in the data active = inhibition above about 41%; inconclusive = no clear call, values can overlap the other calls;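 note: 0% = neutral control wells and 100% = reference inhibitor control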
TWEAK Fn14 block – blocks TWEAK-Fn14 interaction in a reporter cell assay; TWEAK-stimulated Fn14 reporter cells, luciferase luminescence, 8 h; actives 2% (n = 360,000); AID 1159606; inhibition, % at 10 µM; in the data active = inhibition above about 50%
TRPM1 prom inh – inhibitors of MITF-driven TRPM1 promoter in melanoma cells | SK-MEL-5 TRPM1 promoter luciferase, 24 h | inhibition, % at 12.5 µM | actives 0.83% (n = 330,000) | AID 488899;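 active = mean inhibition across replicates of 60% or more, whatever share of single replicates reaches that level; inconclusive = some that reach 60%, reason not given; inactive = mean inhibition across replicates below 60%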
* = called active by the depositor; ? = inconclusive; / = no result given; ! = not confirmed by another sample. Compounds with a hit are over-represented: about 3.4% of the library has one in this group of screens.

SMILES	TROY signal inh	Shn3 inh set2	HIF-2a inh	EBV LMP1 NFkB	TWEAK Fn14 block	TRPM1 prom inh
Cc1coc2cc3oc(=O)c(CCC(=O)N[C@@H](CCCNC(N)=O)C(=O)O)c(C)c3cc12	9	4	5	-8	-5	1
CN(C)c1ccc(Cc2ccc(N(C)C)cc2)cc1	-1	-6	-36	5	9	/
O=C(COc1ccc(Br)cc1Cl)NC(=S)N1CCc2ccccc21	-38	-30	-143	-41	-70	23
Cc1cc(NC(=O)CCCN2C(=O)/C(=C/c3ccccc3Cl)SC2=S)no1	-13	-37	4	-2	-15	-2
CCC(=O)N1CCC1(C)C(=O)Nc1ccc2nc(C)ccc2c1 (stereo unspecified)	2	-7	-30	/	38	/
CN(C)CCCNS(=O)(=O)c1ccc(NC2CCCCCC2)c([N+](=O)[O-])c1	31	64	0	17	23	-6
CCCCN(C)C(=O)C1CCCN(S(=O)(=O)c2ccc3c(c2)oc(=O)n3C)C1 (stereo unspecified)	2	7	-3	-4	-8	/
O=C(N/N=C/c1cccc(O)c1)c1ccc2c(c1)OCCO2	15	-23	-26	64*	69*	-9
COc1ccc2cnn(Cc3ccccc3)c(=O)c2c1OC	51*	-10	-68	3	28	0
Cc1c(CC(=O)N[C@@H](CCCNC(N)=O)C(=O)O)c(=O)oc2cc3oc4c(c3cc12)CCCC4	-10	1	6	11	2	-12
Nc1ccn([C@@H]2O[C@H](C(=O)N3CCSC3)[C@@H](O)[C@H]2O)c(=O)n1	2	-1	16	/	0	/
O=C(CCC(=O)OCC(=O)c1ccc(C(F)(F)F)cc1)OCC(=O)c1ccc(C(F)(F)F)cc1	-10	-4	17	/	14	/
CSc1ccccc1NC(=O)COC(=O)c1cnc(C)cn1	6	-22	4	4	12	17
O=C(/C=C/c1cccc(C(F)(F)F)c1)Nc1cccc(C(F)(F)F)c1	51*	47	-62	5	61*	23
O=C(NC(=S)Nc1ccc2ncccc2c1)c1ccccc1	64*	-24	-278	-16	-4	-72
Clc1nc(Nc2ccc(N3CCOCC3)cc2)c2ccccc2n1	1	8	2	15	14	5
O=C(CSc1ncn[nH]1)NCc1ccccc1Cl	10	3	-15	-2	24	-2
Cc1ccc(-c2ocnc2C(=O)N2CCOCC2)cc1	-9	0	-5	4	11	3
CCOc1ccc(C=NNC(=O)c2ccc(-n3cnnn3)cc2)cc1	13	13	-13	10	56*	-16
Cn1cnnc1SCC(=O)n1c2ccccc2c2ccccc21	7	-7	-1	46*	0	-3
O=C(Nc1ccc2oc(-c3ccncc3)nc2c1)c1ccc([N+](=O)[O-])o1	0	?	6	-21	19	72*
Cc1ccsc1CNc1ncnc2ccc(-c3c(C)noc3C)cc12	44	36	5	12	81*	38
O=C1C(=Cc2ccncc2)CCCc2ccccc21	-6	32	12	7	12	/
Cc1ccc(S(=O)(=O)NCCn2nc(C)cc2C)cc1	0	-11	9	6	91*	1
COc1ccccc1N1CCN(C(=O)c2cccc(S(=O)(=O)NCc3cccnc3)c2)CC1	8	42	22	10	21	14
SMILES	TROY signal inh	Shn3 inh set2	HIF-2a inh	EBV LMP1 NFkB	TWEAK Fn14 block	TRPM1 prom inh
O=C(NCCS(=O)(=O)NCc1ccccc1)c1ccc2c(c1)OCO2	-4	-3	7	0	-2	-7
Cc1nc2ccc(F)cc2cc1C(=O)Nc1ccc(Cl)c(Cl)c1	-7	8	4	14	51*	7
CN(C)CCCNC1=CC(=O)OC12CCCCC2	/	15	7	1	90*	-5
Cc1nn(-c2ccccc2)c(C)c1/C=N/NC(=O)c1cc(-c2ccc(Br)s2)[nH]n1	13	2	-54	15	69*	6
O=C(CSc1nc(O)cc(=O)n1-c1ccccc1)Nc1nc2ccccc2s1	64*	-5	-126	-12	41	6
Nc1nc2ccccc2cc1C(=O)NCc1ccc(Cl)cc1Cl	17	/	5	/	43	/
C(=N\N1CCN(Cc2ccccc2)CC1)/c1ccc(-c2ccccc2)cc1	-28	89*	11	11	-28	-6
NS(=O)(=O)c1cccc(NC(=O)CSc2nnc(C3CC3)n2-c2ccccc2)c1	5	11	14	4	27	-7
Cc1c(C=O)c2ccccn2c1C(=O)c1cccs1	-2	11	16	11	-25	-6
O=C(Nc1ncn[nH]1)c1ccc(Cl)c(Cl)c1	18	3	-11	0	-6	4
C=CCN1C(=O)/C(=C/N(C)C)S/C1=N\S(=O)(=O)c1cccs1	17	10	-9	2	12	/
COc1ccc(C(=O)n2c(N)nc3ccccc32)cc1OC	-58	-123	-292	-6	7	-48
NNC(=O)CSc1nc(-c2ccccc2)cn1-c1ccccc1	72*	-35	-152	7	63*	4
O=C(Nc1cccc(S(=O)(=O)Nc2ccccc2Cl)c1)c1ccc(Cl)nc1	28	80	27	23	63*	17
COc1ccc(NC(=O)c2cc3ccccc3oc2=O)cc1	74*	37	-2	73*	100*	/
CC#Cc1cc2c(cc1O)CCC1C2CCC2(C)C(O)CCC12 (stereo unspecified)	9	-11	-118	-6	-5	2
O=c1[nH]cnc2c1ncn2C1CCC(CO)O1 (stereo unspecified)	-10	-7	-28	/	10	/
COc1cc(NC(=O)c2cccc3c(-c4cccnc4)coc23)cc(OC)c1OC	68*	?	-24	/	80*	/
COc1ccc(-c2cc3nc(C)cc(-c4ccc(OC)cc4)n3n2)cc1	-6	-10	-18	-18	-3	-5
CCNc1ccc(Br)cc(C(=O)/C=C/c2c(Cl)cccc2Cl)c1=O	8	57	68*	61*	-3	83*
COc1ccc(CN2C(=O)c3cccnc3C2=O)cc1S(=O)(=O)N(C)c1cccc(C)c1	2	-7	-3	1	-16	5
